# Rows were chosen to be rich in hits. Some 1.8% of all compounds tested hit in one or more screens of this group.
# KDM4E inh: qHTS Assay for Inhibitors of Human Jumonji Domain Containing 2E (JMJD2E); Lysine-specific demethylase 4E (Homo sapiens), B2RXH2; JMJD2E catalytic domain, FDH-coupled NADH fluorescence (FDH is formaldehyde dehydrogenase); Potency, µM (highest dose often 57.1 µM), for the others: at the top dose activity change, negative = inhibition, actives largely listed as inhibitors; 230,000 tested, 1.6% active; AID 2147, 2009; active means well fitted inhibition curve with a large enough effect, not every such curve was filed as active; inconclusive means small, poorly fitted or top-dose-only effect, or another doubt; inactive means no such curve, though single readings can be large or run the other way;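 further: 0% = wells with enzyme and -100% = buffer wells without enzyme; nearly all actives have a fitted effect of over 50% in size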
# Target sequence (B2RXH2 1-337 limits assumed): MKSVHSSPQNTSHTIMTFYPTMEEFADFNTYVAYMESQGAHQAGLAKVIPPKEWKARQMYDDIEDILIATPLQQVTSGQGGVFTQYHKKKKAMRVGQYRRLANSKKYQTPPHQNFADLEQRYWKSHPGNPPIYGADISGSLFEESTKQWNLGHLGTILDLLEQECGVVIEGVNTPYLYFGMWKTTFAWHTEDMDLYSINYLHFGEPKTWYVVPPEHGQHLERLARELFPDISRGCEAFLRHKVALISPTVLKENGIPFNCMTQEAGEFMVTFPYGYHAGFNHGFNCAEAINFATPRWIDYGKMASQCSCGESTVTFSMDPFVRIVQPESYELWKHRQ
# HTT cytoprotect: qHTS Multiplex Assay to Identify Dual Action Probes in a Cell Model of Huntington: Cytoprotection (ATP); AID 1471, 2008; 230,000 tested, 0.14% active; PC12 HTT-Q103 induced, cytoprotection, ATP luminescence, 40 h; Potency, µM (doses to about 56.4 µM), for inactives: cytoprotection (ATP increase), usual class: activators; further: % of control where 0% means no effect; nearly all actives have a fitted effect of over 45% in size
#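 PC12 cells with ecdysone-inducible HTT exon 1 Q103-GFP, induced with 100 nM tebufenozide and co-treated with library compounds in a dose series (1536-well, 1500 cells/well). Cytoprotection read as ATP content by ATPlite luminescence.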
# L3MBTL1 inh: qHTS Assay for the Inhibitors of L3MBTL1; AID 485360, 2010; Lethal(3)malignant brain tumor-like protein 1 (Homo sapiens), Q9Y468; Potency, µM (doses to about 57.1 µM), for inactives: at the top dose activity, negative = inhibition, hits mostly inhibitors; 230,000 tested, 0.66% active; AlphaScreen L3MBTL1–H3K9me1 peptide binding; further: on the % scale 0 is the no-effect control and ±100 the full control effect; nearly all actives have a fitted effect of over 60% in size
#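 Displacement of a biotinylated histone H3(1-15) peptide monomethylated at Lys9 (75 nM) from L3MBTL1 (50 nM) was measured by AlphaScreen after a 30 min room-temperature compound incubation; cefsulodin titration served as intraplate control.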
# HttQ103 aggreg: qHTS Multiplex Assay to Identify Dual Action Probes in a Cell Model of Huntington: Aggregate Formation (GFP); PC12 HttQ103-GFP aggregates, Acumen cytometry, 40 h; Potency, µM (series often up to 46.1 µM), for inactives: top-dose activity change, negative = inhibition, most hits filed as inhibitors; 220,000 tested, 1.1% active; AID 1688, 2009; further: on the % scale 0 is the no-effect control and ±100 the full control effect; nearly all actives have a fitted effect of over 60% in size
#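 Compounds (qHTS titration) were added to PC12 cells expressing an ecdysone-driven HTT exon 1 Q103–GFP fusion after induction with 100 nM tebufenozide. Aggregate formation was measured as GFP objects in cell lysates.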
# Active calls of the source: *; ? = inconclusive; · = no result shown; ! = a repeat was not active; [ ] = remark or other dose. Unless noted, the call rests on the fitted dose curve; in most records, active means well fitted curve in the direction sought with a large enough effect; inconclusive means small, poorly fitted or top-dose-only effect, or another doubt; inactive means no such curve, though single readings can be large; an effect the other way counts as inactive or inconclusive. Potency means the concentration at half of the fitted maximal effect.
SMILES,KDM4E inh,HTT cytoprotect,L3MBTL1 inh,HttQ103 aggreg
CCOC(=O)c1c(NC(=O)CSc2nc3cc(Cl)ccc3c(=O)n2Cc2ccco2)sc(C(=O)N(C)C)c1C,?,-30.5%[10 µM],-8.6%,7.08µM*
Cc1cc(C)n(-c2ncc3c(n2)N(CCO)CCOC3=O)n1,?,28.7%[10 µM],13.7%,15.7%[9.22 µM]
CS(=O)(=O)N(CC(=O)NCc1ccncc1)Cc1ccc(Cl)cc1,-3.4%,-20.6%,-2.8%,0.631µM*
C=CCNC(=S)/C(=C(/[O-])c1ccc([N+](=O)[O-])cc1)[n+]1ccccc1,22.4µM*,-17.4%,-26.7%,10.3%
c1coc(-c2nc(-c3ccco3)c(-c3ccco3)nc2-c2ccco2)c1,?,-17.3%,10µM*,29.7%
CCCCOCCOCCOCc1cc2c(cc1CCC)OCO2,·,11.3%,·,23.1%
CCOC(=O)[C@]1(C(NC(=O)OC)c2cccc(F)c2)CCCC1=O (stereo partly drawn),·,-18.5%[10 µM],·,·
c1csc(-c2csc3ncnc(NCCCN4CCOCC4)c23)c1,2.3%,26.4%[1.9 µM],-5.7%,7.94µM*
CC(=O)c1c(C)c(C)c2n1CCn1c(C)ccc1-2,22.4µM*,8.9%[10 µM],·,-26.9%[9.22 µM]
C[C@@H]1CC2C3CCC4=CC(=O)C=C[C@]4(C)[C@@]3(F)[C@@H](O)C[C@]2(C)[C@@]1(O)C(=O)COC(=O)c1cccc(S(=O)(=O)O)c1 (stereo partly drawn),·,-16.2%,·,2.0%
NC(=O)c1sc2nc3c(c(-c4ccco4)c2c1N)CCCC3,-0.4%,·,·,-37.2%[9.22 µM]
Cc1cccc(C)c1NC1=NC2(CCCCC2)N=C(N)N1,6.6%,0.631µM*,7.1%,·
Cc1ccc2c(C(=O)N3CCN(c4ccccc4)CC3)cc(-c3cccnc3)nc2c1C,12.2%,1.2%[10 µM],-13.1%,10µM*
O=C(CCCCn1c(=O)c2ccccc2n(Cc2ccc(F)cc2)c1=O)NCc1ccco1,-2.9%,-80.3%[10 µM],9.7%[11.4 µM],1µM*
CCOc1nc(-c2ccc(C)cc2)ccc1-c1noc(-c2cccnc2)n1,4.47µM*,-7.3%,1.4%,-17.5%
CCCNc1nc2c(c(=O)n(C)c(=O)n2C)n1CCc1ccccc1,-1.6%,-37.2%,-1.2%,?
Oc1ccc2c(c1)OCO2,·,-5.3%,·,·
C=C(C)C1CC=C(C)CC1 (stereo not drawn),·,-20.3%,·,7.0%
CCN(CC)c1ccc(/C=N/n2nnnc2N)c(O)c1,?,-27.9%,-11.0%[11.4 µM],5.62µM*
CCC(C)NS(=O)(=O)c1ccc(S(=O)(=O)Nc2cc3c(cc2C(C)=O)OCO3)cc1 (stereo not drawn),-9.8%,?,-3.6%,12.6µM*
CN(C)c1ncc2nc(-c3ccc(Cl)cc3)c(=O)n(C)c2n1,·,-76.5%,·,·
FC(F)(F)c1nnc2c(Sc3ccccn3)nc3ccccc3n12,?,11.2µM*,-4.1%,·
C=CCOC(=O)N[C@@H](CCc1ccccc1)C(C(C)=O)C(C)=O,5.3%,?,·,·
C#CCCCO/N=C1/C[C@@H](O)[C@@H](O)[C@@H]2[C@@H]3C(=O)N(C[C@@H]4CCCO4)C(=O)[C@H]3CC[C@@H]12,·,-2.0%[10 µM],·,·
O=C(Cn1c2c(sc1=O)C1c3ccccc3OCC1CS2)Nc1ccc(Cl)c(Cl)c1 (stereo not drawn),4.0%,3.8%[10 µM],-5.5%,2.82µM*
SMILES,KDM4E inh,HTT cytoprotect,L3MBTL1 inh,HttQ103 aggreg
O=C(O)c1cc(O)c2c(c1)[C@H]([C@H]1c3cc(C(=O)O)cc(O)c3C(=O)c3c(O[C@@H]4OC(CO)C(O)C(O)C4O)cccc31)c1cccc(O[C@@H]3OC(CO)C(O)C(O)C3O)c1C2=O (stereo partly drawn),11.2µM*,-75.9%,·,9.4%
CCSc1nnc(NC(=O)c2ccc(Br)s2)s1,-0.1%,-10.6%,·,-23.6%
CC(=O)Nc1ncc([N+](=O)[O-])s1,·,24.5%,·,11.7%
Cn1c(=O)c2c(ncn2CCO)n(C)c1=O,6.0%,2.51µM*!,·,4.2%
Cc1noc(C)c1CSCC(=O)N1CCN(c2ccc(F)cc2)CC1,-0.1%,7.6%[10 µM],-7.6%,7.94µM*
CCOC(=O)c1c(-c2cccs2)csc1NC(C)=O,8.3%,3.5%[1.9 µM],-4.7%,-14.5%
O=C(O)CCCC[C@@H]1SC[C@H]2NC(=O)N[C@H]12,·,-27.0%,·,·
CCN1C(=O)[C@H]2[C@H]3[C@H](O)[C@H](O)C/C(=N/OCc4ccccc4)[C@H]3CC[C@@H]2C1=O,·,-15.5%[10 µM],·,·
CC(C)[C@@H](OCc1ccccc1)[C@H](C)/C=N\O[C@@H](C)c1cn([C@H](CO)Cc2ccccc2)nn1,·,-17.3%[10 µM],·,·
NC(=O)C1=CN([C@@H]2O[C@@H](COP(=O)(O)OP(=O)(O)OC[C@@H]3O[C@H](n4cnc5c(N)ncnc54)[C@@H](OP(=O)(O)O)[C@@H]3O)[C@H](O)[C@@H]2O)C=CC1,·,-16.4%[1.9 µM],·,·
CCc1ccc(/C=C2\CN(CC)Cc3c2nc2ccccc2c3C(=O)O)cc1,15.2%,-16.4%,26.8%,?
C[C@@H]1[C@H](C)CC[C@@]2(C(=O)O)CC[C@]3(C)C(=CC[C@H]4[C@@]5(C)CC[C@@H](O)C(C)(C)[C@@H]5CC[C@@]43C)[C@@H]12,-0.4%[25.5 µM],1.2%[40.3 µM],·,·
CN(C)C(=O)c1ccc(NC(=O)c2cncc(Br)c2)cc1,6.1%,19.9%[10 µM],8.6%,15.8µM*
C[S+](C)CC[C@H](N)C(=O)O,·,36.9%,·,-2.7%
Oc1ccc(/C=N/Nc2ncc(Br)cn2)c(O)c1,11.2µM*,36.4%[10 µM],?,12.6µM*
COc1ccc(O[C@H]2C=C[C@@H](c3ccccc3)O[C@@H]2CO/N=C(\C)CCN2CCCc3nc(C)c(C)cc32)cc1,·,-67.0%[10 µM],·,·
Cc1ccccc1NC(=S)NCCc1ccccc1,-1.1%,-35.7%[0.074 µM],-6.3%,10.6%
O=[N+]([O-])c1cc(CN2CCCC2)c2cccnc2c1O,20µM*,·,3.98µM*,?
CC(C)C1=CC2=CC[C@@H]3[C@@](C)(C(=O)O)CCC[C@]3(C)C2CC1 (stereo partly drawn),35.5µM*,1.2%[1.9 µM],·,·
COC(=O)c1cccc(C23CC4(C2)[C@H](CN(Cc2ccc(-c5ccccc5)cc2)[C@@H]4c2ccccc2)C3c2ccc(C(F)(F)F)cc2)c1 (stereo partly drawn),20µM*,2.9%,·,-14.4%[9.22 µM]
Cc1cccc(C(=O)CC(=O)c2cc(Cl)ccc2O)c1,?,-45.2%,·,12.6µM*
Cn1c(=O)c2c(nc(NCCO)n2CCc2ccccc2)n(C)c1=O,7.5%,-22.6%[0.074 µM],·,-10.6%
O=C(N/N=C/c1cc(Cl)ccc1O)c1ccncc1,12.6µM*,-14.2%[10 µM],25.1µM*,-22.4%[9.22 µM]
CCOC(=O)CNC(=O)O[C@@H]1C(=O)c2cc(OC)ccc2O[C@H]1c1ccc(OC)c(Br)c1,?,6.9%,·,·
CCOC(=O)OCC1OC(C#Cc2ccc(C(C)(C)C)cc2)C=CC1OC(=O)OCC (stereo not drawn),·,-19.4%[10 µM],·,·
COC1=C(Nc2ccc(C)cc2)C(=O)c2ccccc2C1=O,14.1µM*,-35.7%[10 µM],15.8µM*,?
Cc1cccc(NC(=S)N=Nc2c(O)[nH]c3ccccc23)c1,-0.5%,·,?,3.98µM*

# Screening data (PubChem)
